# Paper PMC7862700, “An all-to-all approach to the identification of sequence-specific readers for epigenetic DNA modifications on cytosine”
# Experiments:
# Assay in all cases: DAPPL (digital affinity profiling via proximity ligation, sequencing); 10 mM Tris-HCl pH 7.5, 50 mM NaCl, 1 mM DTT, 4% glycerol, room temperature, 30 min; GST-TFs on glutathione beads, 16-mer random dsDNA library, 0.1% formaldehyde crosslink after washing; high values mean tight binding
# FEV = target: T1, FEV (Homo sapiens, UniProt Q99581 1-238); details: protein: recombinant; tags: N-terminal GST; dsDNA, one strand shown
# T1 sequence: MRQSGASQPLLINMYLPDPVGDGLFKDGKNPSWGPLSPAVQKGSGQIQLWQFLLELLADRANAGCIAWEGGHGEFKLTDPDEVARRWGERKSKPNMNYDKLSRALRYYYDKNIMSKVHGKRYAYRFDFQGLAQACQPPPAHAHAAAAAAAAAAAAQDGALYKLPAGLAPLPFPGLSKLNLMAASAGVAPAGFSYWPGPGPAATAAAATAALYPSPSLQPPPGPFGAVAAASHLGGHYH
# How it was run: (§1)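 Human transcription factors fused to GST were expressed in yeast, captured on glutathione beads, given DNA barcodes and pooled with a GST-only negative control. Pools were incubated with 200 nmole of a 16-mer random double-stranded DNA library in Tris/NaCl/DTT/glycerol buffer at room temperature for 30 min. They were then washed, crosslinked with 0.1% formaldehyde, proximity-ligated (BsaI/T4 ligase, 1 h, 37 °C), PCR-amplified and sequenced on an Illumina NextSeq500. Binding signal is each 6-mer's read frequency for a factor divided by its frequency for the GST control.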
# ETV5 = ETV5 (Homo sapiens, UniProt P41161 1-510); details: protein: recombinant; tags: N-terminal GST; dsDNA, one strand shown
# Sequence of ETV5 (P41161 whole entry): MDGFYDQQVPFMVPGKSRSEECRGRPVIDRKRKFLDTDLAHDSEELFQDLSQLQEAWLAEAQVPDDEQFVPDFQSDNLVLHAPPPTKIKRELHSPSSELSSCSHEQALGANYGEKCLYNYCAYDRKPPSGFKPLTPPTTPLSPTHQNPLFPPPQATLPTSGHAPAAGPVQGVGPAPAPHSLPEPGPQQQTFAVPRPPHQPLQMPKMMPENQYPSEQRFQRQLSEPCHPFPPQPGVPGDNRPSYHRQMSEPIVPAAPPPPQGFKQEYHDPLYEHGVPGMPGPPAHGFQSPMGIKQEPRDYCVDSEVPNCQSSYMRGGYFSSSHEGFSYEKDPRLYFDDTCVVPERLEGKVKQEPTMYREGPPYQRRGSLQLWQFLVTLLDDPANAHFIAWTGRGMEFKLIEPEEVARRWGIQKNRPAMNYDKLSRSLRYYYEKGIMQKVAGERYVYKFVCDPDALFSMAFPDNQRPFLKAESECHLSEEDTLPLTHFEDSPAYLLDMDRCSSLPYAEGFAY
# How it was run: as §1
# HSF1 = HSF1 (Homo sapiens, UniProt Q00613 1-529); details: protein: recombinant; tags: N-terminal GST; chain copies: 3; dsDNA, one strand shown
# Sequence of HSF1 (Q00613 whole entry): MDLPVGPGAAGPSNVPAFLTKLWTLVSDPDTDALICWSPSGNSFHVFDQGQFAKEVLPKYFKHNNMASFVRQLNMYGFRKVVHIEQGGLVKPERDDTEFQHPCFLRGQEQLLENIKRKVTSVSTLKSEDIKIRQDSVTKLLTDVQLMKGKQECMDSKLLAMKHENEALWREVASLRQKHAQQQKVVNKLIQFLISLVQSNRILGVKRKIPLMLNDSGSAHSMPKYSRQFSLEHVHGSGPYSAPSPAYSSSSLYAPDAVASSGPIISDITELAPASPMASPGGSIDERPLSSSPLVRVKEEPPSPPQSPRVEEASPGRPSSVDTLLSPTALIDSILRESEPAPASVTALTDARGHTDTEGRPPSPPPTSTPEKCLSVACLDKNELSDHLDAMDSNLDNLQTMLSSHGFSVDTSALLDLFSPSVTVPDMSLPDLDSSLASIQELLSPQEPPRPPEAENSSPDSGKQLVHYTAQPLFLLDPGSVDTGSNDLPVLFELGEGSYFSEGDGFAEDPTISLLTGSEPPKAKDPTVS
# How it was run: as §1
# SPIC = target: T2, SPIC (Homo sapiens, UniProt Q8N5J4 1-248); details: protein: recombinant; tags: N-terminal GST; dsDNA, one strand shown
# T2 sequence: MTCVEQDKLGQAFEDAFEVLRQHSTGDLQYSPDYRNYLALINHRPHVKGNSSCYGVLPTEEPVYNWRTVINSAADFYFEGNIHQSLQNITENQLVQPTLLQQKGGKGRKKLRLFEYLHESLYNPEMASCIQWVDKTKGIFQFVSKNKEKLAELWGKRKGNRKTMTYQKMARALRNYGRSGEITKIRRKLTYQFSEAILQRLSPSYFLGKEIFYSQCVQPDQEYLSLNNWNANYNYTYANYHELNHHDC
# How it was run: as §1
# ELF4 = ELF4 (Homo sapiens, UniProt Q99607 1-663); details: protein: recombinant; tags: N-terminal GST; dsDNA, one strand shown
# Sequence of ELF4 (Q99607 whole entry): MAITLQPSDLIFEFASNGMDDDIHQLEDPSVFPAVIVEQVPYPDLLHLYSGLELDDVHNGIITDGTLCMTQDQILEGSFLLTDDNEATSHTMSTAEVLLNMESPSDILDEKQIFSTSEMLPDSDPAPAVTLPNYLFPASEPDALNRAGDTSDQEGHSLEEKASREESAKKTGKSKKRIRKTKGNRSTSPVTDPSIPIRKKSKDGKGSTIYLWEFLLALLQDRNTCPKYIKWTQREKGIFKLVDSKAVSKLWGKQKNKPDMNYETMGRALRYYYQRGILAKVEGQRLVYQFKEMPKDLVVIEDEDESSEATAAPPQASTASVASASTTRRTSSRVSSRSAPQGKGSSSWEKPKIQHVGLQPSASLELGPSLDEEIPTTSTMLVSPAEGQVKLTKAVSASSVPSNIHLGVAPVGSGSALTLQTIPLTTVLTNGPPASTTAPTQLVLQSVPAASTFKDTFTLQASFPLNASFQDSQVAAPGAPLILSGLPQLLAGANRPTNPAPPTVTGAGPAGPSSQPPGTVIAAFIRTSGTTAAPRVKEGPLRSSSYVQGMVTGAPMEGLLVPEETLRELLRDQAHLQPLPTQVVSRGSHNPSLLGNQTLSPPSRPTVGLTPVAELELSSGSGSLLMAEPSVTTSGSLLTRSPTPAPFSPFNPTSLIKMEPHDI
# How it was run: as §1
# ELK4 = target: T3, ELK4 (Homo sapiens, UniProt P28324-2 1-405); details: protein: recombinant; tags: N-terminal GST; dsDNA, one strand shown
# T3 sequence: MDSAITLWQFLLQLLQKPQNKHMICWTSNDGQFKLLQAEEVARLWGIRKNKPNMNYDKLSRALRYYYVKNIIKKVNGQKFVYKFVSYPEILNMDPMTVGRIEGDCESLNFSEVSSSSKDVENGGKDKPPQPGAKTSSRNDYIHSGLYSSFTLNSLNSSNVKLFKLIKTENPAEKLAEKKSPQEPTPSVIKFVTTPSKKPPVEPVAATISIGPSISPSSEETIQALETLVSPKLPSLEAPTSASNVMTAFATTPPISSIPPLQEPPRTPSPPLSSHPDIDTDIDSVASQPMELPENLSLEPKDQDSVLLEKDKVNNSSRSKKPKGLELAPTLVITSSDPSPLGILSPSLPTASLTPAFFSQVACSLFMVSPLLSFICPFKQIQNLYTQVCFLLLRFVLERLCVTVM
# How it was run: as §1
# ETV2 = target: T4, ETV2 (Homo sapiens, UniProt O00321 1-342); details: protein: recombinant; tags: N-terminal GST; dsDNA, one strand shown
# T4 sequence: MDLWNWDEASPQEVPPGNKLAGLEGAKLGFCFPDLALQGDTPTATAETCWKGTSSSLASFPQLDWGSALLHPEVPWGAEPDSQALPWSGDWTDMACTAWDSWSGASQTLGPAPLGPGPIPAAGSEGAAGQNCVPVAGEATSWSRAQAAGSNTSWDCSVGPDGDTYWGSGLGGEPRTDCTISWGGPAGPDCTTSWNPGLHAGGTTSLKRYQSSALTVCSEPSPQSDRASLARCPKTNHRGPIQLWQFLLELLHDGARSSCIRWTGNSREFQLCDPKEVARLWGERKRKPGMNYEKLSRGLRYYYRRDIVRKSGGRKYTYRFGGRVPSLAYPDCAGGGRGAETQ
# How it was run: as §1
# ELF3 = target: T5, ELF3 (Homo sapiens, UniProt P78545 1-371); details: protein: recombinant; tags: N-terminal GST; dsDNA, one strand shown
# T5 sequence: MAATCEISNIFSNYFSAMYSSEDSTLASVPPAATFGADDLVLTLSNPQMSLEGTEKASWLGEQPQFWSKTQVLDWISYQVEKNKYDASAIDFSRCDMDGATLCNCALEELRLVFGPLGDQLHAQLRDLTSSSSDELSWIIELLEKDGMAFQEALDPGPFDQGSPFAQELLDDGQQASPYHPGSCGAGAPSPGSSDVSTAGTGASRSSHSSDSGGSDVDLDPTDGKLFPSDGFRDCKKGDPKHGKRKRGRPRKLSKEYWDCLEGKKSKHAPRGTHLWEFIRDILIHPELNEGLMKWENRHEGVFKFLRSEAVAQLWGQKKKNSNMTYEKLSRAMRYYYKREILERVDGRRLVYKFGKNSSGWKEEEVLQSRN
# How it was run: as §1
# CRX = CRX (Homo sapiens, UniProt O43186 1-299); details: protein: recombinant; tags: N-terminal GST; dsDNA, one strand shown
# Sequence of CRX (O43186 whole entry): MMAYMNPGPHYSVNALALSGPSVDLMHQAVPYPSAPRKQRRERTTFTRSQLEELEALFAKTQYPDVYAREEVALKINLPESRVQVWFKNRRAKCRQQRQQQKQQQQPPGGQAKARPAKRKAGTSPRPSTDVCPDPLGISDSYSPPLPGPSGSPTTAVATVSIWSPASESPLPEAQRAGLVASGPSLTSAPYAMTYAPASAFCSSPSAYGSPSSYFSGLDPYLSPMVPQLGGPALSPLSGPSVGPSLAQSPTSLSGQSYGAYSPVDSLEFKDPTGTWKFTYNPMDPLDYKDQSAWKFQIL
# How it was run: as §1
sequence,measurement,setting,value
AACATT,binding signal,FEV,"1.2 fold enrichment (6-mer frequency, TF over GST control)"
same,binding signal,ETV5,"1.31 fold enrichment (6-mer frequency, TF over GST control)"
same,binding signal,HSF1,"1.99 fold enrichment (6-mer frequency, TF over GST control)"
same,binding signal,SPIC,"1.21 fold enrichment (6-mer frequency, TF over GST control)"
same,binding signal,ELF4,"1.29 fold enrichment (6-mer frequency, TF over GST control)"
same,binding signal,ELK4,"1.31 fold enrichment (6-mer frequency, TF over GST control)"
same,binding signal,ETV2,"1.29 fold enrichment (6-mer frequency, TF over GST control)"
same,binding signal,ELF3,"1.33 fold enrichment (6-mer frequency, TF over GST control)"
same,binding signal,CRX,"1.34 fold enrichment (6-mer frequency, TF over GST control)"
